The values that follow come from PubChem BioAssay AID504845 (National Center for Advancing Translational Sciences (NCATS), 2011).

Where “and” joins values, the source holds several entries; their conditions need not be identical. Equal entries are not always repeated. Out of some 390,000 compounds screened, about 150 (0.038%) were called active. Roughly 3% stayed inconclusive and do not appear here. Calls follow the shape of the dose curve; as a rule, active = well fitted inhibition curve with a large enough effect; inconclusive = small, poorly fitted or top-dose-only effect; inactive = no such curve, though single readings can be large or run the other way. What follows is part of a selection rich in actives, with near analogues and random picks from the rest. A call without a number means that no potency is given here. A structure can be active in one record and inactive in another.
Potency is read from the fitted curve at half-maximal effect.

In the test the target is Regulator of G-protein signaling 4 (Homo sapiens) (UniProt P49798). In words: Inhibitors of Regulator of G Protein Signaling (RGS) 4: qHTS. Also: nearly all actives have a fitted effect of over 75% in size. The settings on record: Transcreener GDP fluorescence polarization, RGS4-accelerated GTP hydrolysis; series mostly up to 114 µM. An outline of the steps: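 MLSMR compounds (23 nl, pin-transferred) preincubated 10 min at room temperature with a 500nM (2x) first reagent, then RGS4 at 900nM (2x) plus Transcreener GDP mix added; fluorescence polarization (620/688 nm) read before and after 90 min at 30 °C.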
Sequence of Regulator of G-protein signaling 4 (Homo sapiens) (P49798 whole entry, looked up): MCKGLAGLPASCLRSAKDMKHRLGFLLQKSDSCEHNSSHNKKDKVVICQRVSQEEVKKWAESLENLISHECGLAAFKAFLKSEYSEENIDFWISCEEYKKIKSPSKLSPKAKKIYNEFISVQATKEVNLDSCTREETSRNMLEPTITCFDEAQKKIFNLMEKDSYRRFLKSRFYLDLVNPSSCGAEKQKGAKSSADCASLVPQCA
Regarding `O=S(=O)(c1ccc2nc(NCc3ccccc3Cl)ccc2c1)N1CCCCC1`, the Potency entry is “inactive”.

For `CCOc1ccc(S(=O)(=O)c2cn(Cc3ccccc3)c3ccc(OCC)cc3c2=O)cc1`, the Potency entry is “inactive”.

On to `Cc1c(C(=O)NCc2ccccc2Br)oc2ccc3c(c12)C(=O)CC(C)(C)O3`, for which the Potency entry was “inactive”.

In the case of `O=C(NCC(c1ccc(Cl)cc1)N1CCOCC1)c1ccccc1F` (stereo not given), the Potency entry is “inactive”.

For the compound `Cc1ccc(/C(=C/CN2CCCC2)c2ccccn2)cc1`, the Potency entry is “inactive”.

On to `CCC1=Nc2cc(C(=O)NCC(C)c3ccccc3)ccc2Sc2ccc(C)cc21` (stereo not given), for which the Potency entry was “inactive”.

As for `Oc1cc2c(cc1O)CN(C(=S)NCCc1ccc(Cl)cc1)CCC2`, the Potency result was “inactive and 16.8 µM (active)”.

Consider `COc1ccc(CCCOC(Cn2ccnc2)c2ccc(OC)cc2)cc1` (stereo not given), for which the Potency result is “inactive”.

For `O=C(O)c1ccc2c(c1)N(Cc1ccc(F)cc1)C(=O)c1ccccc1S2=O` (stereo not given), the Potency result is “inactive”.

For `COc1ccc(CC(=O)NCCc2sc3nc(-c4ccc(OC)cc4)nn3c2C)cc1`, the Potency entry was “inactive”.

In the case of `Cc1ccc(-n2ncc(C(=O)N(C)Cc3ccccc3)c2-n2cccc2)cc1`, the Potency entry was “inactive”.

Consider `Cc1ccc(-c2onc(C)c2C)cc1S(=O)(=O)Nc1ccccn1`, for which the Potency entry was “inactive”.

In the case of `O=C1C[C@@H](c2ccc3ccccc3c2)N1S(=O)(=O)c1ccccc1[N+](=O)[O-]`, the Potency entry is “inactive”.

As for `CCCN1CCN(CCCNC(=O)c2ccc3nc(Cc4ccccc4)oc3c2)CC1`, the Potency result was “inactive”.

As to `Cc1cccc(C(=O)NCCc2nc3ccccc3n2Cc2ccccc2Cl)c1`, the Potency entry is “inactive”.

With `CSc1ccc(CCNC(=O)c2cc(C)nc3c2c(C)nn3-c2cccc(F)c2)cc1`, the Potency result is “inactive”.

As to `COCCNS(=O)(=O)c1cc(-c2nn3c(C)nnc3c3ccccc23)ccc1C`, the Potency result was “inactive”.

For the compound `C/C=C1\C2C=C(C)CC1(N)c1ccc(=O)[nH]c1C2` (stereo not given), the Potency result is “inactive”.

Take `Cc1ccccc1C(=O)N(Cc1ccc(N(C)C)cc1)CC1CCCO1` (stereo not given): the Potency entry is “inactive”.

With `Cc1nc(SCC(=O)N2CCN(c3ccccc3)CC2)[nH]c(=O)c1C`, the Potency result is “inactive”.

As for `NC(=O)CSc1nc2c(oc3ccccc32)c(=O)n1Cc1ccccc1`, the Potency entry was “inactive”.

Consider `CCN(C(=O)Cn1c(=O)nc(-c2ccccc2)c2cc(Cl)ccc21)c1cccc(C)c1`, for which the Potency entry was “inactive”.

`CCCCCCn1nnc2sc(-c3ccccc3)cc2c1=O`: the Potency entry was “inactive”.

For `CC(C)c1ccc2oc(-c3cc(NC(=O)c4cccs4)ccc3Cl)nc2c1`, the Potency entry is “inactive”.

With `Cc1cc2oc(C(=O)N(Cc3ccc(Cl)cc3)Cc3ccco3)c(C)c2cc1Cl`, the Potency result is “inactive”.

Turning to `CC(C)[C@H]1CC[C@@H](C)C[C@H]1O`, the Potency entry was “inactive”.

For `COc1ccc(CNC(=O)c2cc3c(=O)[nH]c4ccccc4c3s2)cc1`, the Potency result was “inactive”.

On to `O=S(=O)(Nc1cccc2cccnc12)c1cccc2cccnc12`, for which the Potency entry was “inactive”.

For the compound `COC(=O)c1cc2occc2n1Cc1nc(-c2ccc(C)cc2)oc1C`, the Potency result was “inactive”.

Take `Cc1ccc(F)cc1S(=O)(=O)N1CCC(c2nc3ccccc3s2)CC1`: the Potency entry is “inactive”.

As to `Cc1cc(OC(C)C(=O)Nc2sc3c(c2C(N)=O)CCCC3)ccc1Cl` (stereo not given), the Potency entry was “inactive”.

Consider `COc1ccc(C2Nc3ccc(NC(=O)COC(C)=O)cc3C(=O)N2Cc2ccccc2)cc1COc1ccc(NC(C)=O)cc1` (stereo not given), for which the Potency entry was “inactive”.

Consider `C#CCOc1ccc(C2CC(=O)Nc3c2c(C)nn3-c2nc(C)cc(C)n2)cc1` (stereo not given), for which the Potency result is “inactive”.

Consider `Cc1ccc(C)c(N2CCN(C(=O)Cn3nc(C)c4sc5ccccc5c4c3=O)CC2)c1`, for which the Potency result was “inactive”.

`CC(C)S(=O)(=O)c1oc(-c2ccc(F)cc2)nc1S(=O)(=O)c1ccc(F)cc1`: the Potency entry was “inactive”.

With `COc1cc(OC)cc(C(=O)Nc2c(C(=O)Nc3ccc(F)cc3)oc3ccccc23)c1`, the Potency result was “inactive”.

`Oc1ccc(Cl)cc1C1C=C(c2ccc3c(c2)OCO3)NC(c2ccc(F)c(Br)c2)N1` (stereo not given): the Potency result was “inactive”.

As to `CCOc1ccc(NC(=O)CC2C(=O)N(c3cccc(OC)c3)C(=O)N2C2CCCCC2)cc1` (stereo not given), the Potency result is “inactive”.

Consider `COc1ccc(Cc2nc3ccc(C(=O)NCc4ccccc4C)cc3o2)cc1`, for which the Potency result is “inactive”.

Take `O=C(Nc1ccc2c(c1)OCO2)c1cc(-c2cccc(Cl)c2)on1`: the Potency result was “inactive”.

Consider `C=CC1(C)CC(=O)C2(O)C(C)(O1)C(OC(C)=O)C(O)C1C(C)(C)CCC(O)C12C` (stereo not given), for which the Potency entry was “inactive”.

Take `Cc1ccccc1CSc1nc2c([nH]c3ccccc32)c(=O)n1C`: the Potency entry was “inactive”.

`O=C(c1ccc(F)cc1)C1CCN(CCCCc2ccccc2)CC1`: the Potency entry is “inactive”.

As to `CCc1cc2c(cc3c(=O)n(CC(=O)NCc4cccc(Cl)c4)nc(CC)n32)s1`, the Potency result is “inactive”.

For the compound `Cc1ccc(Cl)cc1N1CCN(S(=O)(=O)c2cc3[nH]c(=O)c(=O)[nH]c3cc2C)CC1`, the Potency entry was “inactive”.

In the case of `CCCSc1ncc(Cl)c(C(=O)Nc2sc3c(c2C(=O)NCCOC)CCCC3)n1`, the Potency result was “inactive”.

For `Cc1ccc(CCNC(=O)C2CCN(c3nnc(-n4cccc4CNc4ccc(C)cc4)s3)CC2)cc1`, the Potency entry is “inactive”.

With `CCOc1ccccc1NC(=O)Cn1c(=O)n(-c2cccc(C)c2)c(=O)c2c1c1cc(OC)ccc1n2C`, the Potency result was “inactive”.

Turning to `COc1ccc(Cl)cc1NC(=O)C(C)Sc1nc2c(c(=O)[nH]1)CCCC2` (stereo not given), the Potency entry is “inactive”.

With `Cc1ccc2nc(/C(C#N)=C/c3ccc(-c4ccc(C(=O)OC(C)C)cc4)o3)[nH]c2c1`, the Potency entry was “inactive”.

In the case of `CCOc1ccccc1CNC(=O)Nc1cn(CC(C)C)c(=O)c2ccccc12`, the Potency entry was “inactive”.

For the compound `O=C1C2C(c3ccccc3)CC=CC2C(c2ccoc2)N1Cc1ccccc1` (stereo not given), the Potency result was “inactive”.

Turning to `Cc1cccc(-c2cc(=O)c3cc(C)ccc3o2)c1`, the Potency entry is “inactive”.

On to `CC1CC2C3CCC4=CC(=O)C=C[C@]4(C)[C@@]3(F)[C@@H](O)C[C@]2(C)[C@@]1(O)C(=O)CO` (stereo not given in full), for which the Potency entry is “inactive”.

On to `Nc1ncnc2c1ncn2C1CC(O)C(CO)O1` (stereo not given), for which the Potency result was “inactive”.

For the compound `CSc1ccccc1N1CCN(CCCCCC(=O)NC2CCCc3ccccc32)CC1` (stereo not given), the Potency result was “inactive”.

Consider `CCC(=O)N1CCc2cc(Br)cc(S(=O)(=O)CCC(=O)NCCc3ccc(OC)c(OC)c3)c21`, for which the Potency entry is “inactive”.

Consider `Cc1ccc(-n2c3nc(=O)[nH]c(=O)c-3cc3c(Cl)cccc32)cc1`, for which the Potency result is “inactive”.

On to `COc1ccc(C)cc1NC(=O)CCc1c(C)nn(-c2ccc(N3CCOCC3)nn2)c1C`, for which the Potency entry is “inactive”.

`COC(=O)c1cccc(Cn2nnc3sc4c(c3c2=O)CCC(C(C)(C)C)C4)c1` (stereo not given): the Potency result is “inactive”.

As to `CCOC(=O)c1c(C)[nH]c(CCC(=O)NCCCN2CCN(c3cccc(Cl)c3)CC2)c1C`, the Potency entry is “inactive”.

With `CC[C@@H]1Cc2cc(O)ccc2C2=C1c1ccc(O)cc1C[C@H]2CC`, the Potency result is “inactive and 23.8 µM (active)”.

As for `COc1ccc(C2CC(O)(c3ccccc3)Oc3cc(C)cc(C)c32)cc1` (stereo not given), the Potency result is “inactive”.

Consider `O=S(=O)(c1ccc2nc(N3CCN(c4cccc(Cl)c4)CC3)ccc2c1)N1CCCCC1`, for which the Potency entry is “inactive”.

Turning to `CCOC(=O)c1cccc(NC(=O)C(Cc2ccccc2)NS(=O)(=O)c2cccc3nsnc23)c1` (stereo not given), the Potency result was “inactive”.

Turning to `COc1cccc(CNCCSc2nnnn2C)c1OCc1ccccc1Cl`, the Potency result is “inactive”.

On to `CC(=O)c1cccc(NC(=O)CSc2nc3c(c(=O)[nH]2)CCC3)c1`, for which the Potency entry is “inactive”.

In the case of `O=C(Nc1c(C(=O)N2CCN(c3ccc(F)cc3)CC2)oc2ccccc12)c1ccco1`, the Potency entry was “inactive”.

Regarding `Cc1cc(C)cc(NC(=O)c2cnc3sc(N4CCCC4)nn3c2=O)c1`, the Potency entry was “inactive”.

Take `COc1cc(OC)cc(C(=O)Nc2ccc3nc(Nc4cccc(C(F)(F)F)c4)cc(C)c3c2)c1`: the Potency entry was “inactive”.

For `Cc1cccc(NC(=O)CSc2ncc(-c3ccccc3)[nH]2)c1C`, the Potency result is “inactive”.

Take `O=C1CC(c2ccccc2)CC2=C1C(c1ccco1)n1nc(C(F)(F)F)nc1N2` (stereo not given): the Potency result was “inactive”.

`CCC(=O)Nc1cccc(C(=O)OCc2cc(=O)n3nc(CC)sc3n2)c1`: the Potency result was “inactive”.

Turning to `COc1ccc(OC)c(-n2nnc3c(sc4nc(C)c(Br)c(C)c43)c2=O)c1`, the Potency entry is “inactive”.

For `Cc1cc(OCC(=O)Nc2ncn[nH]2)c(C)c(C)c1Br`, the Potency result is “inactive”.

In the case of `COc1ccc2ncc3c(-c4ccc(C)c(C)c4)nn(CC(=O)NC4CCCC4)c3c2c1`, the Potency result was “inactive”.

Regarding `Cc1ccc(N(C)C(=O)C2CCN(S(=O)(=O)c3ccc4c(c3)CCCN4C(=O)C3CCC3)CC2)cc1`, the Potency result was “inactive”.

For the compound `CC1CCCCN1S(=O)(=O)c1ccc(F)c(C(=O)Nc2ccccc2C(F)(F)F)c1` (stereo not given), the Potency result was “inactive”.

In the case of `COc1ccc(CCn2c3c(c(=O)[nH]c2=S)CN(C(C)C)CN3)cc1OC`, the Potency result was “inactive”.

As for `Cc1cccc(-n2c(SCC(N)=O)nc3c(oc4ccccc43)c2=O)c1`, the Potency entry is “inactive”.

For the compound `COc1ccc(CNC(=O)Cn2nnc(-c3ccccc3F)n2)cc1`, the Potency entry was “inactive”.

For the compound `C=Cc1ccc(Cn2c(C(=O)O)c(CNC3CCCC3)c3ccc(C)cc32)cc1`, the Potency result was “inactive”.

For the compound `CCN(CC)CCNC(=O)c1cc2c(=O)oc3ccc(C)cc3c2s1`, the Potency entry was “inactive”.

Consider `COc1ccccc1CNC(=O)Cn1nc(C)c2nn(-c3ccc(Cl)cc3)c(C)c2c1=O`, for which the Potency entry is “inactive”.

As for `COc1cccc(CNC(=O)c2ccc3c(c2)N(Cc2ccc(C(F)(F)F)cc2)C(=O)c2ccccc2S3)c1OC`, the Potency result is “inactive”.

With `CCNS(=O)(=O)c1ccc(NC(=O)CSc2nc(-c3ccco3)cc(C(F)(F)F)n2)cc1`, the Potency entry was “inactive”.

With `COc1ccc(-c2c(C)c3ccc(O)c(CN4CCCC4)c3oc2=O)cc1OC`, the Potency entry is “inactive”.

`Cc1ccc(-c2cn3c(n2)sc2cc(C(=O)NCCCc4ccccc4)ccc23)cc1`: the Potency entry is “inactive”.

Consider `O=C(CSCc1cnn(-c2ccccc2)c1-n1cccc1)NCc1ccccc1Br`, for which the Potency entry was “inactive”.

Regarding `O=C(Nc1cc(C(F)(F)F)ccc1Cl)c1ccc2c(c1)CCN2S(=O)(=O)c1ccccc1`, the Potency result was “inactive”.

On to `CCS(=O)(=O)N(C)[C@@H]1c2cc(C#N)ccc2OC(C)(C)[C@H]1O`, for which the Potency result was “inactive”.

In the case of `CC(C)CC(NS(=O)(=O)c1ccc2c(c1)oc(=O)n2C)C(=O)NCc1ccccc1Cl` (stereo not given), the Potency entry was “inactive”.

Regarding `O=C(NCCc1ccccc1)c1ccc2c(c1)N(Cc1ccc(F)cc1)C(=O)c1ccccc1S2(=O)=O`, the Potency result is “inactive”.

Take `CN1C(=O)c2[nH]nc(-c3ccc(F)cc3)c2C1c1ccccn1` (stereo not given): the Potency result was “inactive”.

`CSc1nc(Nc2ccc(F)cc2)cc(-c2ccccc2)n1`: the Potency entry is “inactive”.

For `O=S(=O)(NCC(c1ccccc1)N1CCc2ccccc21)c1ccccc1` (stereo not given), the Potency entry is “inactive”.

As to `COc1cccc(N=C2SC(C(=O)Nc3cccc(Cl)c3)CC(=O)N2C)c1` (stereo not given), the Potency entry is “inactive”.

Consider `Cn1c(C(=O)N2CCC(C(=O)N3CCN(c4ccccc4)CC3)CC2)cc2sccc21`, for which the Potency entry is “inactive”.

In the case of `O=S(=O)(c1cccc(C(F)(F)F)c1)N1CCN(c2nc(-c3cccs3)nc3ccccc23)CC1`, the Potency entry was “inactive”.

In the case of `Cc1c(CCNC(=O)c2ccc(C(F)(F)F)cc2)sc2nc(-c3ccc(F)cc3)nn12`, the Potency entry is “inactive”.
